Only some compounds are listed: those with a hit (about 1.1% of all), similar ones and a draw of the others.
OTUD3 block = inhibitors of human OTUD3 deubiquitinase; purified OTUD3, Ub-rhodamine fluorescence, 2 h; inhibition, % at 25 µM; 0.7% of 47,000 active; AID 1645858, 2021
USP7 block = inhibitors of human USP7 deubiquitinase; Ubiquitin carboxyl-terminal hydrolase 7 (Homo sapiens), Q93009; purified USP7, Ub-rhodamine cleavage fluorescence; inhibition, % at 20 µM; 0.3% of 47,000 active; AID 1645854, 2021
UCHL1 inh = inhibitors of human UCHL1 deubiquitinase | Ubiquitin carboxyl-terminal hydrolase isozyme L1 (Homo sapiens), P09936 | purified UCHL1, Ub-rhodamine cleavage fluorescence | inhibition, % at 20 µM | 0.2% of 47,000 active | AID 1645859, 2021
Target sequence (P09936 whole entry, looked up): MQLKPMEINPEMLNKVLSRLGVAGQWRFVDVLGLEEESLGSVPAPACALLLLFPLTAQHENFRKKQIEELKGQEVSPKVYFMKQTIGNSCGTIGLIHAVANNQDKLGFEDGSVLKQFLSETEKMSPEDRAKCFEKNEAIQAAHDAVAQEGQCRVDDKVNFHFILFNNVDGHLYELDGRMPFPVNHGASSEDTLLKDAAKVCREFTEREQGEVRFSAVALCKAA
Numbers without * were called inactive. No stated cut-off is given here; in the data, active means inhibition above about 30%; inactive means the rest.

SMILES	OTUD3 block	USP7 block	UCHL1 inh
CCCc1nc2oc3c(NCCCO)ncnc3c2c2c1CCCC2	0	0	2
CCc1nnc(-c2ccc3ccn(CC(=O)N4CCN(c5ccccn5)CC4)c3c2)o1	83*	-12	17
Cn1nc(-c2ccccc2)c(COC(=O)c2cc(C(F)(F)F)cc(C(F)(F)F)c2)c1S(=O)(=O)c1ccc(Cl)cc1	15	5	-1
O=c1cc(CNc2ccc(Br)cc2)nc2nc(-c3ccccc3)[nH]n12	36*	-40	-65
Cc1cccc(-c2c(NC(=O)c3ccc(Cl)cc3Cl)n(C)c3ccccc3c2=O)c1	10	5	2
COc1ccc(OC)c(CNCCCN2CCOCC2)c1	-5	7	-4
Cc1ccc(-n2cccc2)c(NS(=O)(=O)c2ccc(-c3ccon3)s2)c1	-39	-1	0
CC(C)(C)n1ncc2c(=O)n(CC(=O)N3CCCc4ccccc43)cnc21	1	45*	-2
C=C1NC(=O)c2c(sc(C(=O)OCC(=O)NCc3ccc(F)cc3)c2C)N1	-3	0	1
C[C@H](Cc1cc2c(cc1O)OCO2)[C@@H](C)Cc1cc2c(cc1O)OCO2	93*	19	25
CCOc1ccc2c(c1)c(=O)c(C(=O)c1ccc(C)cc1)cn2CC(=O)Nc1ccc(OC)c(OC)c1	36*	26	15
COc1ccc(NC(=O)C2[C@@H]3C(=O)N(c4ccc5c(c4)OCO5)C(=O)[C@@H]3[C@H]3c4ccccc4C=CN23)cc1 (stereo not given in full)	-39	-86	-157
O=C(CN1CCCCCC1)Nc1cc([N+](=O)[O-])ccc1Cl	0	-1	0
O=C1c2c(O)ccc(O)c2C2(Oc3cccc4cccc(c34)O2)C2OC12 (stereo not given)	68*	6	45*
O=C(COC(=O)c1ccccc1NS(=O)(=O)c1ccc2c(c1)OCCO2)c1ccc([N+](=O)[O-])cc1	-10	6	-1
COc1cc(NC(=O)Cn2cc(C(=O)c3ccccc3)c(=O)c3cc(Cl)ccc32)cc(OC)c1	4	51*	10
Cc1c(CNCCC2=CCCCC2)c(C(=O)O)c(C)n1Cc1ccc(F)cc1Cl	-7	-20	0
COc1ccccc1NC(=O)Cn1cc(C(=O)c2ccc(C)cc2)c(=O)c2cc(Cl)ccc21	12	8	-1
COc1ccc(C(=O)CN2C(=O)N(c3cccc(C)c3)S(=O)(=O)c3ccccc32)cc1	-4	5	-1
O=C(Nc1ccccc1-c1nc2ccccc2[nH]1)c1sc2ccccc2c1Cl	-8	32*	3
Cn1c(=O)c2c(nc3n(CCO)c(-c4ccc(Cl)cc4)cn23)n(C)c1=O	5	-6	4
CCC1OC(O)(C(C)C(O)C(C)C2OC(=O)/C(C)=C/C(C)=CC(C)C(O)C(C)C/C(C)=C/C=C/C2OC)CC(OC(=O)/C=C/C(=O)NC2=C(O)CCC2=O)C1C (stereo not given)	32*	26	5
CC1CCN(S(=O)(=O)c2cc(-c3nnc(C4CCCC4)o3)co2)CC1	-8	-6	-4
COc1cc(CCC(=O)N(C)C(c2ccccc2)c2ccccc2)cc(OC)c1OC	0	-3	2
COc1c2n(c3ccccc13)[C@@]1(O)C(=O)N(C)C(=O)[C@@]1(O)c1c-2n(C)c2ccc(Cl)cc12	50*	17	9
SMILES	OTUD3 block	USP7 block	UCHL1 inh
Cc1ccc(C(=O)N2CC[C@](O)(c3ccccc3)[C@H](N(C)C)C2)cn1	-3	4	-2
COc1cc(CCC(=O)Oc2ccc(-c3ccc(C#N)cc3)cc2)cc(OC)c1OC	6	12	3
COc1ccc(CC(=O)Nc2nc3c(s2)CCC3)cc1	5	-1	3
Cc1nc(-c2ccc(C(=O)Nc3cccc(F)c3)cc2)cs1	1	8	1
Cn1nc(C2CC2)cc1C(=O)N1CCC(C2Nc3ccccc3S(=O)(=O)N2)CC1 (stereo not given)	4	9	6
CC(C)OC(=O)c1cc2c(ccn2-c2ccc(F)cc2)n1CC(=O)NC1CCCCC1	47*	2	0
COc1cc(OC)cc(N2C(=O)N(CC(=O)c3ccc(Br)cc3)c3ccccc3S2(=O)=O)c1	-5	46*	14
O=C(NC1CCCc2ccccc21)C1CCN(C(=O)c2ccc(F)cc2)CC1 (stereo not given)	-15	-3	-3
O=C(Nc1ccccc1-c1nc2ccccc2[nH]1)c1ccc(Br)cc1	-4	2	-3
COc1ccc(CC(=O)Nc2nc(-c3ccco3)c(-c3ccco3)s2)cc1	62*	-140	-94
CC(=O)N1CCC2(CCN(C(=O)c3ccc(F)c(C(F)(F)F)c3)CC2)C1	-4	0	-2
COc1ccccc1-c1ccccc1CC1CN(Cc2cnn(C)c2)CCNC1=O (stereo not given)	8	2	0
Cc1noc(COC2CCN(C(=O)NC3CCCCC3)CC2)n1	1	-2	0
CCc1nc(-c2ccc3c(c2)nnn3CCN2CCCCC2)no1	-2	-12	2
CC(C)CNC(=O)[C@H]1C[C@@H]2CN(S(=O)(=O)c3ccccc3)C[C@H]1O2	14	5	1
COc1ccc(Cc2nnc(Nc3ccc(F)cc3)[nH]c2=O)cc1OC	14	6	1
Fc1ccccc1-c1nnc(SCc2ccccc2)n1Cc1ccccc1	35*	1	6
O=C(Cn1c(=O)n(-c2ccc(CC(=O)NC3CCCC3)cc2)c(=O)c2ccccc21)Nc1ccccc1[N+](=O)[O-]	29	0	2
CCc1cc(=O)n(CC(=O)Nc2ccc(F)c(F)c2)c(N2CCOCC2)n1	9	-22	0
COc1ccc(NC(=O)Cn2cc(C(=O)c3ccc(C)cc3)c(=O)c3ccccc32)cc1	10	11	2
Cc1ccc(CNC(=O)CCc2nnc3c(=O)n(-c4ccc(C)c(C)c4)ccn23)cc1	27	8	4
O=c1oc2ccccc2c(N2CCN(C3CCCCC3)CC2)c1CN1CCCC1	-6	0	-3
CCOc1ccc(CN2C(=O)c3ccccc3C2C(=O)NCc2ccccc2OC)cc1 (stereo not given)	14	6	3
CCc1cc(=O)n(CC(=O)Nc2cc(C)ccc2OC)c(N2CCOCC2)n1	37*	3	3
O=C(NC(=O)c1ccc(-c2cccs2)s1)Nc1ccc(Cl)cc1	-10	0	-3
SMILES	OTUD3 block	USP7 block	UCHL1 inh
CC1O[C@@H](c2ccc3c(c2O)C(=O)C2=C(C3=O)[C@@]3(O)C(=O)C(O)[C@](C)(O)C[C@@]3(O)C=C2)CC[C@@H]1OC(=O)/C=C/C=C/C=C/[C@@H]1O[C@@](C)(C(=O)O)O[C@H]1C (stereo not given in full)	46*	-18	38*
Cc1ccccc1NC(=O)N1CCN(c2cc(-c3ccncc3)[nH]n2)CC1	0	6	2
COc1ccc(C(=O)CCN2CCOCC2)cc1[N+](=O)[O-]	36*	-1	5
Cn1ncc2c(N3CCSCC3)nc(C(=O)NCc3cccnc3)nc21	0	-1	1
COc1ccc(-c2coc3cc(O[C@@H]4O[C@H](CO)[C@@H](O)[C@H](O)[C@H]4O)ccc3c2=O)cc1	3	6	8
Cc1ccccc1-c1nnc2sc(COc3ccc(Cl)cc3)nn12	37*	8	5
Cc1nc(-c2ccc3c(c2)nnn3CCN2CCOCC2)no1	41*	4	0
Cc1cc(F)ccc1NC(=O)Cn1c(C)cc(C)c1-c1nc(C2CC2)no1	0	-43	-2

Screens: PubChem BioAssay, Buhrlage Lab, Dana-Farber Cancer Institute and Novartis Institutes for BioMedical Research (Cambridge, Mass)
